Holding throughout (experiment): DAPPL (digital affinity profiling via proximity ligation, sequencing); 10 mM Tris-HCl pH 7.5, 50 mM NaCl, 1 mM DTT, 4% glycerol, room temperature, 30 min; GST-TFs on glutathione beads, 16-mer random dsDNA library, 0.1% formaldehyde crosslink after washing; high values mean tight binding
What all share (settings): protein: recombinant; tags: N-terminal GST; dsDNA, one strand shown

The target in one assay is T1, FLI1 (Homo sapiens, UniProt Q01543 1-452).
T1 sequence: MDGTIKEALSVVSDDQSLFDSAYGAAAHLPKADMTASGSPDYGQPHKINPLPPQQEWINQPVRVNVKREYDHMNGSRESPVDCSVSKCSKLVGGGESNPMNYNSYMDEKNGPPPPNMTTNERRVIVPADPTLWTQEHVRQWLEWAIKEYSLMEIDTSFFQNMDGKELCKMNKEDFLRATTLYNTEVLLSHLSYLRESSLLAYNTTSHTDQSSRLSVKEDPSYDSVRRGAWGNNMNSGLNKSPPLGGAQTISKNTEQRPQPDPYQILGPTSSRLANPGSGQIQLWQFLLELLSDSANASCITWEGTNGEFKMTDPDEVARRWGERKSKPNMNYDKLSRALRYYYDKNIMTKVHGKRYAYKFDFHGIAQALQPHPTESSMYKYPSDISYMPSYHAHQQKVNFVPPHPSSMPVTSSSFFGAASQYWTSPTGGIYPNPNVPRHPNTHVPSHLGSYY
In outline:
(§1)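 After expression in yeast as GST fusions, human transcription factors were bound to glutathione beads, DNA-barcoded and mixed with a tag-only sample. The pools were incubated with 200 nmole of a 16-mer random double-stranded DNA library in Tris/NaCl/DTT/glycerol buffer (30 min, room temperature), washed and crosslinked with 0.1% formaldehyde. Proximity ligation with BsaI/T4 ligase ran for 1 h at 37 °C, before PCR amplification and sequencing on an Illumina NextSeq500. Binding signal is a hexamer's read frequency for a factor divided by its frequency for the tag-only sample.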

Another assay addresses T2, ELK1 (Homo sapiens, UniProt P19419 1-428).
T2 sequence: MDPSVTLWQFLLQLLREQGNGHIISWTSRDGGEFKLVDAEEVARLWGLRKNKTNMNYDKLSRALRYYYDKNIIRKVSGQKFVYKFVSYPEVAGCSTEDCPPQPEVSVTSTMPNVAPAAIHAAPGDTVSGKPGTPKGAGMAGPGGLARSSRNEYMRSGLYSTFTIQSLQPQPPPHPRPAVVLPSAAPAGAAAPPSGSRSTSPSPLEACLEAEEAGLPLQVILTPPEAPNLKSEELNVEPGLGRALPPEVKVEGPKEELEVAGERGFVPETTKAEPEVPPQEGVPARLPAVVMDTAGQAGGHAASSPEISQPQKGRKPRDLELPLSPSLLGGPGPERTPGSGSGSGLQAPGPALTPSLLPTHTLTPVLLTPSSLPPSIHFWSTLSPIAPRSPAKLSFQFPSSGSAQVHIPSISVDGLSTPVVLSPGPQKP
In short, it runs like this:
as §1

The next assay addresses T3, GABPA (Homo sapiens, UniProt Q06546 1-454).
T3 sequence: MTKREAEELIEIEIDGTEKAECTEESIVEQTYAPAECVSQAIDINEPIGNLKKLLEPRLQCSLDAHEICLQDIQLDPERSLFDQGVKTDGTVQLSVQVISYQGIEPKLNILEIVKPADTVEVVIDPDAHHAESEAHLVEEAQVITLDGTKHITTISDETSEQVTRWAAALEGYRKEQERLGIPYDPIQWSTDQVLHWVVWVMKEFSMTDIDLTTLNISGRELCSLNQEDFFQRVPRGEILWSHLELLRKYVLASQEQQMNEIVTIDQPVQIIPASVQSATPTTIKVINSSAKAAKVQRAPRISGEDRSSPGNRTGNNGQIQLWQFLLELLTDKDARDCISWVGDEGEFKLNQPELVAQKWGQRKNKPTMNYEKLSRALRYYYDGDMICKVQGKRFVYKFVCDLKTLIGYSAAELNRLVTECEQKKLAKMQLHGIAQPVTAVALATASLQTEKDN
In outline: as §1

The target of another assay is T4, ERG (Homo sapiens, UniProt P11308 1-479).
T4 sequence: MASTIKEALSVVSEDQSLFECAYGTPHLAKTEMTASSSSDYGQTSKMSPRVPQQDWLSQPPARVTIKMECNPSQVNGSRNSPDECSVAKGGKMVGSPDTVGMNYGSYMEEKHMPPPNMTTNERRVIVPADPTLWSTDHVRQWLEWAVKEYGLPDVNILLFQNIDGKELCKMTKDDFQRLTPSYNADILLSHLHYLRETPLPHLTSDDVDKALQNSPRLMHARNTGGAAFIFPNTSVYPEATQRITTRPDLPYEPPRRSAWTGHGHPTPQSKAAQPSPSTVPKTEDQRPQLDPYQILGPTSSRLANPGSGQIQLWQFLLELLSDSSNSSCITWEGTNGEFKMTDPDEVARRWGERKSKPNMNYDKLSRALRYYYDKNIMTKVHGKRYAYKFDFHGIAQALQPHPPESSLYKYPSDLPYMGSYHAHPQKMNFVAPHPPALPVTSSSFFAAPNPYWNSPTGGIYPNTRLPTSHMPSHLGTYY
In short, it runs like this:
as §1

A further assay addresses ELF1 (Homo sapiens, UniProt P32519 1-619). In outline:
as §1

The next assay has as its target T5, EHF (Homo sapiens, UniProt Q9NZC4 1-300).
T5 sequence: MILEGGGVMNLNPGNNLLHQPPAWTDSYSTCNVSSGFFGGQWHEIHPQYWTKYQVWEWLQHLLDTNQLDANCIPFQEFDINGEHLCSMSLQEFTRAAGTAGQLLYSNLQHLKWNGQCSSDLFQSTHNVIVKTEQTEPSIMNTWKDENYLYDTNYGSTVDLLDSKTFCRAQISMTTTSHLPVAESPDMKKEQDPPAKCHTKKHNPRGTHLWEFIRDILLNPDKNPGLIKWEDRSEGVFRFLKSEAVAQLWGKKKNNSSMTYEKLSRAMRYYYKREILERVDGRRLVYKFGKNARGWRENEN
In outline: as §1

Another assay addresses SPI1 (Homo sapiens, UniProt P17947 1-270). In short, it runs like this:
as §1

Another assay addresses T6, ELK3 (Homo sapiens, UniProt P41970 1-407).
T6 sequence: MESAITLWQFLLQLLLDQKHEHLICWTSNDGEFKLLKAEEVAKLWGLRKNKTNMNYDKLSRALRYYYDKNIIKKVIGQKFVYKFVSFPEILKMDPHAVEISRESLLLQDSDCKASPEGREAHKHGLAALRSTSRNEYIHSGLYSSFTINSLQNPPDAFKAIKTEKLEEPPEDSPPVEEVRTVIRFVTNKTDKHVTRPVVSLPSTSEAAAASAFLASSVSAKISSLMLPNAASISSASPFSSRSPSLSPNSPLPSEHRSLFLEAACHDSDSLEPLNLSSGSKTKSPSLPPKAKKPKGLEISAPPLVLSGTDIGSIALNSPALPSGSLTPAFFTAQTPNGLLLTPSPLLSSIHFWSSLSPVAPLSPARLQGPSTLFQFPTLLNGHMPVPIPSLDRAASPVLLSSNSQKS
In outline: as §1

For the next assay, the target named is T7, FEV (Homo sapiens, UniProt Q99581 1-238).
T7 sequence: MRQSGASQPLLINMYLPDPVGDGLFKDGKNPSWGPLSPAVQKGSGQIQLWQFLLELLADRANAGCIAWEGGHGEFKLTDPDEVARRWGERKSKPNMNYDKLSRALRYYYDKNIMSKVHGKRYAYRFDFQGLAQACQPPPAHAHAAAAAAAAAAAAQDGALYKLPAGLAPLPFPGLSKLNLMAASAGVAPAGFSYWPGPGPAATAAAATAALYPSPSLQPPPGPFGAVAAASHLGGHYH
In outline: as §1

The next assay addresses ETV5 (Homo sapiens, UniProt P41161 1-510). In short, it runs like this: as §1
The target of a further assay is T8, SPIC (Homo sapiens, UniProt Q8N5J4 1-248).
T8 sequence: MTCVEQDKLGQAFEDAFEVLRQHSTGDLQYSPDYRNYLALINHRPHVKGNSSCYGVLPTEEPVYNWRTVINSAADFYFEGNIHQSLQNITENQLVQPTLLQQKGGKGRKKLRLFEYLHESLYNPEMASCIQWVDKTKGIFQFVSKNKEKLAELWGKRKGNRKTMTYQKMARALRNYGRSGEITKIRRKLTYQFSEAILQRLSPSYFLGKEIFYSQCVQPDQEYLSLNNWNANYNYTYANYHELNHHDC
In short, it runs like this:
as §1

In the next assay the target is ELF4 (Homo sapiens, UniProt Q99607 1-663). In outline: as §1
Chain of ELF4 (Q99607 whole entry): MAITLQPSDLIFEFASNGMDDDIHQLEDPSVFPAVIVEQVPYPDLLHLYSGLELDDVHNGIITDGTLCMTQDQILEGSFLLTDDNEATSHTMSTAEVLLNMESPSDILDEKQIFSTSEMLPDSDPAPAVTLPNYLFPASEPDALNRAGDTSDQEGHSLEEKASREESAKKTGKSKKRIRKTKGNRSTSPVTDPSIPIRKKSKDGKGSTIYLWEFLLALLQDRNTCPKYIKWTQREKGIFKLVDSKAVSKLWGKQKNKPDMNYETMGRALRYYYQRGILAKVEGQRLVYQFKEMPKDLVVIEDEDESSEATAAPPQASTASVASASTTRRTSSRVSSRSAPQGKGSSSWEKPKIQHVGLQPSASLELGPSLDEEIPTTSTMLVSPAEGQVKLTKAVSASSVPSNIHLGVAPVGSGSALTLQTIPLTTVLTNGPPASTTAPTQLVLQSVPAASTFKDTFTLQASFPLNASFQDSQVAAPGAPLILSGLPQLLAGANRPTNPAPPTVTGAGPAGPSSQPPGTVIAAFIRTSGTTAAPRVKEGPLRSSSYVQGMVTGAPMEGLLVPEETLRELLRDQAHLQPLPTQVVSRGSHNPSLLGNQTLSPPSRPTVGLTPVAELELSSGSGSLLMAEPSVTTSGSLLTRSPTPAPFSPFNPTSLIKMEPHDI
In the next assay the target is ETV1 (Homo sapiens, UniProt P50549 1-477). In outline:
as §1

For a further assay, the target named is T9, ERF (Homo sapiens, UniProt P50548 1-548).
T9 sequence: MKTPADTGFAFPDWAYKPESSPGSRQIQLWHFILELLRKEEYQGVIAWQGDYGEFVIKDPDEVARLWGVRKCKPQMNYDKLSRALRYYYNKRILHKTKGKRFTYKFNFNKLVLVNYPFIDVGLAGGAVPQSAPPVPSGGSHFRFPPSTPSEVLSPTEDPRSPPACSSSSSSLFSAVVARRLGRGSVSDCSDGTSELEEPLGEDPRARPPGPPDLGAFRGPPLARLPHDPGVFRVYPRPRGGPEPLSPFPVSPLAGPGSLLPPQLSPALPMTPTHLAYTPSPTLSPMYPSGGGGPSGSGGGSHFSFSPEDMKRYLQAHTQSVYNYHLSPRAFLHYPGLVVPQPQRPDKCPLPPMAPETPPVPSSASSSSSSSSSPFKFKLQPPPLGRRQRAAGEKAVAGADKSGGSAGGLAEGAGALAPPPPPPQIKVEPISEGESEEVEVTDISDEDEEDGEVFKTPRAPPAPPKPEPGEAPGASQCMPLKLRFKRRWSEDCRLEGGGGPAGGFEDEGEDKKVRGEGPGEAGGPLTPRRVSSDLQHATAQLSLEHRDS
In outline: as §1

For another assay, the target named is T10, ETV3L (Homo sapiens, UniProt Q6ZN32 1-361).
T10 sequence: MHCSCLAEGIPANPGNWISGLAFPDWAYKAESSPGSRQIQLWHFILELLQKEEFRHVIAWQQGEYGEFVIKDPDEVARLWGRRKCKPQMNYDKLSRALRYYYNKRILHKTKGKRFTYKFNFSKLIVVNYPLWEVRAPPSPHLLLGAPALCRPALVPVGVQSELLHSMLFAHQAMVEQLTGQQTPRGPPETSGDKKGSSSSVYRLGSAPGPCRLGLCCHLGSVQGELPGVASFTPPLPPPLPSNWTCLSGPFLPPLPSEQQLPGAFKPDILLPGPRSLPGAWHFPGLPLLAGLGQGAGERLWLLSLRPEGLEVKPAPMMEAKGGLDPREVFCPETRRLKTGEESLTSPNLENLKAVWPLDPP
In short, it runs like this: as §1

The next assay concerns the target T11, ETS2 (Homo sapiens, UniProt P15036 1-469).
T11 sequence: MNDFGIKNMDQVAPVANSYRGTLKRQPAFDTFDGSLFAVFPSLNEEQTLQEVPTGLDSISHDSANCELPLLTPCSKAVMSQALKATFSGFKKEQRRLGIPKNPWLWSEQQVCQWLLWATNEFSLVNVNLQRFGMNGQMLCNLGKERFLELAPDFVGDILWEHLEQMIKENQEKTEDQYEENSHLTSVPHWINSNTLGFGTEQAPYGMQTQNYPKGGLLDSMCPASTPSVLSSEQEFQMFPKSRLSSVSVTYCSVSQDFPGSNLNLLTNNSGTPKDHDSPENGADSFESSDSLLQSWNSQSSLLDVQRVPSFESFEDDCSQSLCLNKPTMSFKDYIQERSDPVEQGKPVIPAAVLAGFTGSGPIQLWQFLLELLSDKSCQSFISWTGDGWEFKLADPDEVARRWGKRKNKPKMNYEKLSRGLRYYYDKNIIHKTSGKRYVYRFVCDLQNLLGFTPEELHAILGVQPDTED
In outline:
as §1

The next assay deals with T12, ELF5 (Homo sapiens, UniProt Q9UKW6-2 1-255).
T12 sequence: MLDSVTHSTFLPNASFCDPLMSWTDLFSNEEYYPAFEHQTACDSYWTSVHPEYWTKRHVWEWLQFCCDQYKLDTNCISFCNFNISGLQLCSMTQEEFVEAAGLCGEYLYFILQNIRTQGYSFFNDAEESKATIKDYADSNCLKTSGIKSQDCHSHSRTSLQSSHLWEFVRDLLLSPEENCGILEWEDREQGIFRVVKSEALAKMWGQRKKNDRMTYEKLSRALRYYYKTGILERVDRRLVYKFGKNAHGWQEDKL
In short, it runs like this: as §1

In the next assay the target is ETV6 (Homo sapiens, UniProt P41212 1-452). In short, it runs like this:
as §1

Chain of ELF1 (P32519 whole entry): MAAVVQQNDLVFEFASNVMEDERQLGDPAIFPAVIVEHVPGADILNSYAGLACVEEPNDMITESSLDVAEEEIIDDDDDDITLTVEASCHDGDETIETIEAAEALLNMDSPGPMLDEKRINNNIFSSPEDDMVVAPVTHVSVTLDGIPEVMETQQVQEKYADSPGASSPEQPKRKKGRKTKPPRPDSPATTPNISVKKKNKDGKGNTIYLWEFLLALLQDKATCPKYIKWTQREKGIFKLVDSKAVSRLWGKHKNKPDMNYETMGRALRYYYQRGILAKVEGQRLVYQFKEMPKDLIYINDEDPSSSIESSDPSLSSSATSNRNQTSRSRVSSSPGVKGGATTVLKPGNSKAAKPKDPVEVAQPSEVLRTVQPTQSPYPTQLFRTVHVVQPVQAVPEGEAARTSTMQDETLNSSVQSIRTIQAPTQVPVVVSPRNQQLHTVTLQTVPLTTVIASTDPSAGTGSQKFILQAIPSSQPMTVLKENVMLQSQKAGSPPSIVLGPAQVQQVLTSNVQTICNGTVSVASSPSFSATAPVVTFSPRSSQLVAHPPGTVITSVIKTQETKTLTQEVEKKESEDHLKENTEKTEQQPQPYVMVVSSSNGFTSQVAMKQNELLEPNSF
Chain of ETV1 (P50549 whole entry): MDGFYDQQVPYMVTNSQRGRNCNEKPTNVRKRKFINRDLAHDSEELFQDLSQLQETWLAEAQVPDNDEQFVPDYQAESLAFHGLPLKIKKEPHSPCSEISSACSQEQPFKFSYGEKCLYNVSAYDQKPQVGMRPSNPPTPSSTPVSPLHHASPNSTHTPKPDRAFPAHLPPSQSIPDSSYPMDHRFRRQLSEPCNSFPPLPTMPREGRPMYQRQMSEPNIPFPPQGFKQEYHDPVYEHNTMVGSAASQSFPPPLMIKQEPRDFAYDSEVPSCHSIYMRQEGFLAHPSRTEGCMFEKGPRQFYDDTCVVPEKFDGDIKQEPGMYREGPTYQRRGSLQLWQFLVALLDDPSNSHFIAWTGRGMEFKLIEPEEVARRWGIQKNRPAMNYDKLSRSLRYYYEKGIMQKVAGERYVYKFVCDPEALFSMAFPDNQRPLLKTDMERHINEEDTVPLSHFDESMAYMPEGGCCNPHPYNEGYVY
Chain of ETV5 (P41161 whole entry): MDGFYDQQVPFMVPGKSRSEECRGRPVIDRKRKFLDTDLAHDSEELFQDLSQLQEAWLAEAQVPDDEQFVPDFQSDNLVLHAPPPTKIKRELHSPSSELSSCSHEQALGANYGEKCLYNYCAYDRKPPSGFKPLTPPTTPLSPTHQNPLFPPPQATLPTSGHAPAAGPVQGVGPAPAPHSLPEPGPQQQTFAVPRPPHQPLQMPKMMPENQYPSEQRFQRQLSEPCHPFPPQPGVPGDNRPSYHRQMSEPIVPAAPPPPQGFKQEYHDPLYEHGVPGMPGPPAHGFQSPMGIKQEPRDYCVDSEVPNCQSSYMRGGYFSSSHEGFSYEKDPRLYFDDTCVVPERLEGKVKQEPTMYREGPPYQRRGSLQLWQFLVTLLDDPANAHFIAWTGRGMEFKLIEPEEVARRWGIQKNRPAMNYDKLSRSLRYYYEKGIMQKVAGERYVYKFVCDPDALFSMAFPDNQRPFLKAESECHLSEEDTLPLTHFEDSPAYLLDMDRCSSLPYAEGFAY
Chain of ETV6 (P41212 whole entry): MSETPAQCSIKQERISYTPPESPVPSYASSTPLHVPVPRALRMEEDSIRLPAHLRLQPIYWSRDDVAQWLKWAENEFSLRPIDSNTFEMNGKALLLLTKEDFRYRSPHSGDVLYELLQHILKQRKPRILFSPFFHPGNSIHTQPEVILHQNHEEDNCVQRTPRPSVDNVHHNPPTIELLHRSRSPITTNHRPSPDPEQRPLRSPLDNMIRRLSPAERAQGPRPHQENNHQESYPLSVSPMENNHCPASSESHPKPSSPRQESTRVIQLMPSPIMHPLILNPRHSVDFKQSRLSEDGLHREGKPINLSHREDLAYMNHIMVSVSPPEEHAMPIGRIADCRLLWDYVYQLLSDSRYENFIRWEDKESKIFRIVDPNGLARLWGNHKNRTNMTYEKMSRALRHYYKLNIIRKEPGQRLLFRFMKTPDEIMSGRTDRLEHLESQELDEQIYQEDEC

CATACG: the binding signal in the assay with FLI1 was 1.05 fold enrichment (6-mer frequency, TF over GST control); with ELK1, 1.01 fold enrichment (6-mer frequency, TF over GST control); with GABPA it was 1.03 fold enrichment (6-mer frequency, TF over GST control); with ERG, 1.06 fold enrichment (6-mer frequency, TF over GST control); in the assay with ELF1 it was 1.08 fold enrichment (6-mer frequency, TF over GST control); with EHF, 1.07 fold enrichment (6-mer frequency, TF over GST control). The binding signal with SPI1 is 1.06 fold enrichment (6-mer frequency, TF over GST control); with ELK3, 1.12 fold enrichment (6-mer frequency, TF over GST control); with FEV, 1.05 fold enrichment (6-mer frequency, TF over GST control); in the assay with ETV5, 1.08 fold enrichment (6-mer frequency, TF over GST control); with SPIC it was 1.04 fold enrichment (6-mer frequency, TF over GST control); in the assay with ELF4 it was 1.03 fold enrichment (6-mer frequency, TF over GST control). The binding signal is 1.06 fold enrichment (6-mer frequency, TF over GST control) in the assay with ETV1; 1.13 fold enrichment (6-mer frequency, TF over GST control) in the assay with ERF; 1.12 fold enrichment (6-mer frequency, TF over GST control) with ETV3L; 1.01 fold enrichment (6-mer frequency, TF over GST control) with ETS2; 1.06 fold enrichment (6-mer frequency, TF over GST control) in the assay with ELF5; 1.01 fold enrichment (6-mer frequency, TF over GST control) with ETV6.

The values are drawn from paper PMC7862700, “An all-to-all approach to the identification of sequence-specific readers for epigenetic DNA modifications on cytosine”.
